Experimental findings from PubChem BioAssay are described below.

“And” between values parts separate entries of the source, which are not always exact repeats. Equal values may be shown once. The source made the active and inactive calls.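 How the source made its calls: active means compounds whose cell count with miR-34 switched on is under 0.7 times the count with it off; inactive means the rest.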

A short description of the test: sensitizers of A549 cells to miR-34 induction, primary screen, imaging, A549 dox-inducible miR-34, nuclei and caspase counts (AID 1347080). Further: test concentration not given here. Conditions: A549 miR-34 inducible, Hoechst nuclei count, 48 h.
The mark [1] stands for this setting: stronger effect = lower value, cell number ratio, induced over uninduced.
[2] abbreviates: measured here: relative caspase fold change +Dox/-Dox.
[3] abbreviates: measured here: total cells with miR-34 induction, stronger effect = lower value.
The mark [4] stands for this setting: measured here: total cells without miR-34 induction.

Take `CCCCCCCCCCCCCCCCC/C=C\C(=O)O`: the fold change was 0.872 (inactive) under setting [1] and 1 under setting [2]. Besides, the cell count under setting [3] came to 5170 and the cell count under setting [4] was 5930.
In the same order, the values of `CCCCCCCCCCCCCCCCCC(=O)NCCO` are 0.986 (inactive), 1.01, 6030 and 6120.
In the same order, the values of `CCCCCCCCCCCC(=O)NC[C@]1(C)CCC[C@]2(C)c3ccc(C(C)C)cc3CC[C@@H]12` are 0.97 (inactive), 1.59, 6180 and 6370.
Turning to `CCCCCCCC/C=C\CCCCCCCC(=O)OCC(O)COP(=O)(O)O` (configuration not stated), the fold change under setting [1] was 1.12 (inactive) and the fold change under setting [2] was found to be 0.696. Further, the cell count was 5760 under setting [3] and 5140 under setting [4].
In the same order, the values of `CCCCC[C@H](O)/C=C/[C@@H]1[C@H]2C/C(=C\CCCC(=O)O)C[C@H]2C[C@H]1O` are 0.922 (inactive), 1.13, 6140 and 6660.
With `CC/C=C\C/C=C\C/C=C\C/C=C\CCCCC(=O)OCC`, the fold change under setting [1] was 1.03 (inactive) and the fold change under setting [2] amounted to 1.28. The cell count is, setting by setting: under setting [3], 5830; under setting [4], 5650.
As to `CCCCC[C@H](O)/C=C/[C@@H]1[C@@H](C/C=C\CCCC(=O)NC(CO)CO)[C@@H](O)C[C@H]1O`, the fold change under setting [1] is 1.01 (inactive) and the fold change under setting [2] worked out at 1.3. For the same compound, the cell count was 6050 under setting [3] and 5980 under setting [4].
In the same order, the values of `O=C(O)CCC/C=C/C[C@@H]1[C@@H](CC[C@@H](O)CCc2ccccc2)[C@H](O)C[C@@H]1O` are 0.961 (inactive), 1.3, 5820 and 6060.
In the same order, the values of `CC(=O)OC1=C(C)NC(C)=C(OC(C)=O)C1c1ccccc1[N+](=O)[O-]` are 0.849 (inactive), 1.01, 3570 and 4210.
For `CCCCCC(=O)CC[C@H]1[C@H](O)CC(=O)[C@@H]1C/C=C\CCCC(=O)O`, the fold change is 0.975 (inactive) under setting [1] and 1.25 under setting [2]. The cell count by setting is: under setting [3], 6140; under setting [4], 6290.
In the same order, the values of `CCCCCCCCCC(=O)N[C@@H](Cc1c[nH]c2ccccc12)C(=O)N[C@@H](CC(N)=O)C(=O)N[C@@H](CC(=O)O)C(=O)N[C@@H]1C(=O)NCC(=O)N[C@@H](CCCN)C(=O)N[C@@H](CC(=O)O)C(=O)N[C@H](C)C(=O)N[C@@H](CC(=O)O)C(=O)NCC(=O)N[C@H](CO)C(=O)NC([C@@H](C)CC(=O)O)C(=O)N[C@@H](CC(=O)c2ccccc2N)C(=O)OC1C` (some centres not stated) are 0.953 (inactive), 0.725, 8550 and 8980.
In the same order, the values of `CCCCC[C@@](C)(O)/C=C/[C@@H]1C(C/C=C\CCCC(=O)O)[C@@H](O)C[C@H]1O` (some centres not stated) are 0.939 (inactive), 1.76, 6110 and 6510.
For `CCCCC/C=C\C/C=C\C/C=C\C/C=C\CCCC(=O)C(F)(F)F`, the fold change was 0.997 (inactive) under setting [1] and 0.841 under setting [2]. Besides, the cell count reads like this: under setting [3], 5370; under setting [4], 5390.
For `CCCCC[C@H](O)/C=C/[C@H]1C(=O)C[C@H](O)[C@@H]1CCCCCCC(=O)O`, the fold change under setting [1] was 0.92 (inactive) and the fold change under setting [2] turned out to be 0.486. The cell count was found to be 4900 under setting [3] and 5320 under setting [4].
Turning to `CCCCC[C@@H](O)/C=C/[C@H]1[C@H](O)CC(=O)[C@@H]1CCCCCCC(=O)O`, the fold change under setting [1] was 0.974 (inactive) and the fold change under setting [2] was 1.39. In addition, the cell count under setting [3] is 5460 and the cell count under setting [4] amounted to 5600.
In the case of `[C-]#[N+]c1cc(-c2ccncc2)c(C)[nH]c1=O`, the fold change runs as follows: under setting [1], 0.91 (inactive); under setting [2], 1.32. Moreover, the cell count under setting [3] was determined as 5870 and the cell count under setting [4] was determined as 6450.
For `CCCCCCCCCCCCCCP(=O)(O)O`, the fold change is, setting by setting: under setting [1], 0.898 (inactive); under setting [2], 0.729. Also, the cell count is, setting by setting: under setting [3], 4910; under setting [4], 5470.
On to `CCCCCC(=O)/C=C/[C@@H]1[C@@H](CCCCCCC(=O)O)[C@@H](O)C[C@H]1O`, for which the fold change runs as follows: under setting [1], 1.03 (inactive); under setting [2], 1.29. Further, the cell count under setting [3] turned out to be 5670 and the cell count under setting [4] came out at 5520.
On to `COc1ccc2c(c1)c(CC(=O)NCCc1ccccc1)c(C)n2C(=O)c1ccc(Cl)cc1`, for which the fold change is 1.02 (inactive) under setting [1] and 0.638 under setting [2]. Further, the cell count by setting is: under setting [3], 6040; under setting [4], 5920.
In the same order, the values of `CC[C@@H]1/C=C(\C)C[C@H](C)C[C@H](OC)[C@H]2O[C@@](O)(C(=O)C(=O)N3CCCC[C@H]3C(=O)O[C@H](/C(C)=C/[C@@H]3CC[C@@H](O)[C@H](OC)C3)[C@H](C)[C@@H](O)CC1=O)[C@H](C)C[C@@H]2OC` are 0.914 (inactive), 1.28, 3590 and 3930.
Consider `C=C1C[C@@H](O)[C@H](/C=C/[C@@H](O)C(C)(C)CCCC)[C@H]1C/C=C\CCCC(=O)O`, for which the fold change is 0.979 (inactive) and 0.901 (inactive) under setting [1]; 1.17 and 1.12 under setting [2]. Further, the cell count is, setting by setting: under setting [3], 6150 and 5990; under setting [4], 6290 and 6650.
In the case of `CCCCCCCCCCCCCCCC(=O)OC[C@H](COP(=O)([O-])OCC[N+](C)(C)C)OC(=O)CCCC(=O)/C=C/C(=O)O`, the fold change is, setting by setting: under setting [1], 1 (inactive); under setting [2], 0.771. The cell count under setting [3] came out at 5760 and the cell count under setting [4] was found to be 5760.
`CCCCCCC(Sc1nc(Cl)cc(NCc2ccc(-c3ccccc3)cc2)n1)C(=O)O` (configuration not stated): the fold change was 0.993 (inactive) under setting [1] and 1.34 under setting [2]. Also, the cell count under setting [3] turned out to be 6140 and the cell count under setting [4] stood at 6180.
Consider `CCCCC[C@H](O)/C=C/[C@H]1C(=O)C[C@H](O)[C@@H]1C/C=C\CCCC(=O)NC(CO)CO`, for which the fold change is 0.913 (inactive) under setting [1] and 1.9 under setting [2]. In addition, the cell count under setting [3] is 5680 and the cell count under setting [4] is 6220.
Take `N[C@@H](Cc1ccc(O)c([N+](=O)[O-])c1)C(=O)O`: the fold change under setting [1] was 0.943 (inactive) and the fold change under setting [2] was 1.05. Further, the cell count is, setting by setting: under setting [3], 5730; under setting [4], 6080.
In the same order, the values of `CCCCC[C@H](O)/C=C/[C@@H]1[C@H](C/C=C\CCCC(=O)NCCO)[C@@H](O)C[C@H]1O` are 1.11 (inactive), 0.881, 6440 and 5790.
Regarding `CCCCCNC1=C(c2cn(C)c3ccccc23)C(=O)N(C)C1=O`, the fold change is 0.981 (inactive) under setting [1] and 1.69 under setting [2]. Moreover, the cell count stood at 6020 under setting [3] and 6140 under setting [4].
For the compound `CCCCC[C@H](O)/C=C/[C@H]1[C@H](O)CC(=O)[C@@H]1CCCCCCC(=O)NCCO`, the fold change reads like this: under setting [1], 0.954 (inactive); under setting [2], 1.4. Moreover, the cell count turned out to be 5990 under setting [3] and 6270 under setting [4].
